Experimental data: PubChem BioAssay (EPA / NIEHS)
Active and inactive are the calls of the source. The calls were made as follows: active = hit-call score of the fitted dose curve at least 0.9, where 1 is the maximum; inactive = score below 0.9.

Each molecule was assayed against Signal transducer and activator of transcription 3 (Homo sapiens) (UniProt P40763) (assay: ATG_STAT3_CIS: Attagene CIS-FACTORIAL HepG2 Assay for human Signal Transducer and Activator of Transcription 3 (STAT3) (AID 2282963)). Details: HepG2, Attagene cis-factorial STAT3 reporter transcription; actives raise or lower the signal.
Sequence of Signal transducer and activator of transcription 3 (Homo sapiens) (P40763 whole entry, looked up): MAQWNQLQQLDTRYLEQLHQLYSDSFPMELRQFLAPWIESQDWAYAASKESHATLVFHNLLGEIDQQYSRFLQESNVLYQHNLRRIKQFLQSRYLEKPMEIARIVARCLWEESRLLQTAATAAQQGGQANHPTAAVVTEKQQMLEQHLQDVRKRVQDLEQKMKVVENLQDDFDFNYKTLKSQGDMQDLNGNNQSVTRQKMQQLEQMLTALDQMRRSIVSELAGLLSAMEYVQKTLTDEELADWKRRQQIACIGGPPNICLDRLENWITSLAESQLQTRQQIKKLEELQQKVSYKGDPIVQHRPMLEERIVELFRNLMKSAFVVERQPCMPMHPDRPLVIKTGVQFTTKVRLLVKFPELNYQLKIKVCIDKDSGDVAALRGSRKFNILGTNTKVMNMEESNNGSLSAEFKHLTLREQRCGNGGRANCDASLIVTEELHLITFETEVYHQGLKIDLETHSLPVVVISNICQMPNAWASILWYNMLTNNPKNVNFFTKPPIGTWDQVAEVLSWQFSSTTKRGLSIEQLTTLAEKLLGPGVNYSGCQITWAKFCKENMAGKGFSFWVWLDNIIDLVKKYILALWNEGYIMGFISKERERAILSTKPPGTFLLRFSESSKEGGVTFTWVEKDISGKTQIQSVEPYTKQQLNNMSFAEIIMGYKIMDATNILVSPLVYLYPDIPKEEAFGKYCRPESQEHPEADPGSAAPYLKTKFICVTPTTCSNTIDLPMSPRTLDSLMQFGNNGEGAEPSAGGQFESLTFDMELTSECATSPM
Protocol: ATG_CIS is a cell-based, multiplexed-readout assay that uses HepG2, a human liver cell line, with measurements taken at 24 hours after chemical dosing in a 24-well plate.ATG_STAT3_CIS is one of 52 assay component(s) measured or calculated from the ATG_CIS assay. It is designed to make measurements of mRNA induction, a form of inducible reporter, as detected with fluorescence intensity signals by Reverse transcription polymerase chain reaction (RT-PCR) and Capillary electrophoresis technology.Data from the assay component ATG_STAT3_CIS was analyzed into 1 assay endpoint. This assay endpoint, ATG_STAT3_CIS, was analyzed with bidirectional fitting relative to DMSO as the negative control and baseline of activity. Using a type of inducible reporter, measures of mRNA for gain or loss-of-signal activity can be used to understand the reporter gene at the transcription factor-level as they relate to the gene STAT3. Furthermore, this assay endpoint can be referred to as a primary readout, because this assay has produced multiple assay endpoints where this one serves a reporter gene function. To generalize the intended target to other relatable targets, this assay endpoint is annotated to the dna binding intended target family, where the subfamily is stat protein.
Human liver HepG2 cells are transiently transfected with multiple reporter transcription units (MRTUs) in 6-well plates using FuGene 6 reagent (Roche; 3 ml FuGene/1 mg DNA). The MRTU constructs are regulated by a cis-regulating element (promoter). […] A major difference between the CIS and TRANS system is that in CIS activities of endogenous TFs are measured, whereas the TRANS assay evaluates changes in activities of exogenous, chimeric NR-Gal4 proteins. […] At the end of 24 hour incubation, total RNA was isolated using TriZol reagent (Invitrogen). The isolated RNA is then reverse-transcribed using oligo(dT) primer and Mo-MLV reverse transcriptase (Invitrogen) with DNAse I (Ambion) treatment for 30 min. The one-tenth of the produced cDNA was amplified by PCR using Taq DNA polymerase (Invitrogen) and two reporter sequence-specific primers. The PCR products were fluorescently labeled by primer extension with 6-arboxyfluorescein (6-FAM) 5'-labeled reporter sequence-specific primer (2 min at 95 C, 20 s at 68 C and 10 min at 72 C) and these products were digested with 5U of HpaI (New England Biolabs) for 2h at 37 C. The fragments were purified using Qiaquick PCR columns (Qiagen), analyzed on an ABI 3130xL genetic analyzer (Applied Biosystems) with peak positions identified by using a set of X-rhodamine (ROX)-labeled MapMarker1000 molecular weight standards (BioVentures). The raw capillary electrophoresis data was processed using Attagraph software (Attagene).

Compound	outcome
N#CC1(N)CCCCC1	inactive
CCC1(C)C(=O)N(Cl)C(=O)N1Cl (stereo not given)	inactive
C[N+](C)(C)CCCNS(=O)(=O)C(F)(F)C(F)(F)C(F)(F)C(F)(F)C(F)(F)C(F)(F)C(F)(F)C(F)(F)F	inactive
CC(C=O)c1ccccc1 (stereo not given)	inactive
C=Cc1ccc(OC(C)=O)cc1	inactive
O=C(O)CC(C(=O)O)S(=O)(=O)O (stereo not given)	inactive
CCCCOCCOC(=O)COc1ccc(Cl)cc1Cl	inactive
Nc1ncnc2nc[nH]c12	inactive
CCc1cccc(C)c1N	inactive
Cc1c(O)cccc1O	inactive
CCCCCCCOC(=O)c1ccc(O)cc1	inactive
CCCCOCCOCCOC(C)=O	inactive
C=C(C)[C@@H]1CC=C(C)CC1	inactive
COC(=O)CC(C)CCC=C(C)C (stereo not given)	inactive
Nc1ccnc(=O)[nH]1	inactive
Nc1cccc(N)n1	inactive
CC(=O)CCC=C(C)C	inactive
Cc1ccc(S(=O)(=O)N=C=O)cc1	inactive
Cc1noc(NS(=O)(=O)c2ccc(N)cc2)c1C	inactive
CC(C)c1ccc(O)c(C(C)C)c1	inactive

Compound	outcome
C=C1C[C@H]2[C@@H]3C=C(C)C4=CC(=O)CC[C@]4(C)[C@H]3CC[C@]2(C)[C@@]1(OC(C)=O)C(C)=O	inactive
CCCCc1ccc(Cl)cc1	inactive
O=C1CCCCC1C1CCCCC1 (stereo not given)	inactive
c1ccc2cnccc2c1	inactive
C[Si](C)(C)N[Si](C)(C)C	inactive
Cc1c[nH]c(=O)[nH]c1=O	inactive
N#Cc1ccc(C2CCCc3cncn32)cc1 (stereo not given)	inactive
N#Cc1ccc(C(c2ccc(C#N)cc2)n2cncn2)cc1	inactive
CN1CCN(C)CC1	inactive
CCOC(=O)C1=NOC(c2ccccc2)(c2ccccc2)C1	inactive
CCCCCC(=O)OCC	inactive
CC(=O)c1ccccc1O	inactive
CCCC1CCCC(=O)O1 (stereo not given)	inactive
CO[Si](C)(C)OC	inactive
O=C1CCCCCCCCCCCN1	inactive
C=CC(=O)OCCCCCCCC(C)C	inactive
COC(Cc1ccccc1)OC	inactive
CN(C)Cc1cc(CN(C)C)c(O)c(CN(C)C)c1	inactive
C=C(C)C(=O)OCC(O)COc1ccc(C(C)(C)c2ccc(OCC(O)COC(=O)C(=C)C)cc2)cc1 (stereo not given)	inactive
C=CCNCC=C	inactive
